Assay results as given in the supplement of paper PMC10849652.
Targets with a hit are over-represented here; the source holds about 7,900 in all. About 0.6% of all pairs of compound and target were hits. Values without a mark were called inactive.

Assays:
Test in all cases: log2 fold change, soluble protein after heating vs DMSO (PISA); higher = thermal stabilisation; K562 cells, 10 uM, 30 min; active = over 0.2 and 3.5 SD of the protein, either way, in both replicates (recomputed)
[1] = compound: CC1=C(C=C(C=C1)NC(=O)C2=CC(=CC=C2)C(C)(C)C#N)NC3=CC4=C(C=C3)N=CN(C4=O)C
Outline: (§1)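 Aliquots of K562 cells (2×10^6 cells/mL) treated with 10 μM compound for 30 min were heated for 3 min over 48°C-58°C. After pooling and extraction in PBS with 0.5% NP-40 at 4°C, soluble protein from a 21,000xg, 90 min spin was quantified by TMTpro 16plex LC-MS/MS with channel sums equalised. Thermal stability is expressed against control samples, from duplicates, as a log2 fold change.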

[2] = compound: CC1=C(C=C(C=C1)NC(=O)C2=CC(=CC=C2)N(C)C)NC(=O)C3=CC=C(C=C3)O
Outline: as §1

[3] = compound: CC1=CC=C(C=C1)SC2=C3C=C(SC3=CN=C2)C(=O)N
Outline: as §1

[4] = compound: CC1=NC(=CC=C1)C2=C(N=C(N2)C(C)(C)C)C3=CC4=NC=CN=C4C=C3
Outline: as §1

Nexturastat A = compound: CCCCN(Cc1ccc(C(=O)NO)cc1)C(=O)Nc1ccccc1 [Nexturastat A]
Outline: as §1

vemurafenib = compound: CCCS(=O)(=O)Nc1ccc(F)c(C(=O)c2c[nH]c3ncc(-c4ccc(Cl)cc4)cc23)c1F [vemurafenib]
Outline: as §1

[5] = compound: CCCS(=O)(=O)Nc1ccc(F)c(C(=O)c2c[nH]c3ncc(Cl)cc23)c1F
Outline: as §1

[6] = compound: CCCc1cc(C)[nH]c(=O)c1CNC(=O)c1cc(-c2ccnc(N3CCN(C)CC3)c2)cc2c1cnn2C(C)C
Outline: as §1

givinostat = compound: CCN(CC)Cc1ccc2cc(COC(=O)Nc3ccc(C(=O)NO)cc3)ccc2c1 [givinostat]
Outline: as §1

barasertib = compound: CCN(CCCOc1ccc2c(Nc3cc(CC(=O)Nc4cccc(F)c4)[nH]n3)ncnc2c1)CCOP(=O)(O)O [barasertib]
Outline: as §1

Chain of UniProt Q9Y5W9 (Q9Y5W9 whole entry, looked up): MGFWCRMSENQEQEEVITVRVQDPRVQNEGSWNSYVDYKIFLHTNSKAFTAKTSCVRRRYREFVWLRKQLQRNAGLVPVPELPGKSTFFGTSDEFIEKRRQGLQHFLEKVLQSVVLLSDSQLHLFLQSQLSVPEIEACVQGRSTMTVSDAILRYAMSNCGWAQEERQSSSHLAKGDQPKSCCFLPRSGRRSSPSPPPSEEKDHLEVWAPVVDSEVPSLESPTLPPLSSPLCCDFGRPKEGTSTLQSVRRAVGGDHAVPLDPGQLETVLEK
Chain of UniProt P55061 (P55061 whole entry, looked up): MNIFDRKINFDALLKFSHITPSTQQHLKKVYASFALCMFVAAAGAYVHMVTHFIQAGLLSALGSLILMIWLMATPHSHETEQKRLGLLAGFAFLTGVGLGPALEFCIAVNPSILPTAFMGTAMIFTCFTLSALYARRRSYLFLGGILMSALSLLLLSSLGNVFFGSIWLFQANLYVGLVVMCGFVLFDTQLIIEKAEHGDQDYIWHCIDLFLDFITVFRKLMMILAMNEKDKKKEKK
Chain of UniProt Q92844 (Q92844 whole entry, looked up): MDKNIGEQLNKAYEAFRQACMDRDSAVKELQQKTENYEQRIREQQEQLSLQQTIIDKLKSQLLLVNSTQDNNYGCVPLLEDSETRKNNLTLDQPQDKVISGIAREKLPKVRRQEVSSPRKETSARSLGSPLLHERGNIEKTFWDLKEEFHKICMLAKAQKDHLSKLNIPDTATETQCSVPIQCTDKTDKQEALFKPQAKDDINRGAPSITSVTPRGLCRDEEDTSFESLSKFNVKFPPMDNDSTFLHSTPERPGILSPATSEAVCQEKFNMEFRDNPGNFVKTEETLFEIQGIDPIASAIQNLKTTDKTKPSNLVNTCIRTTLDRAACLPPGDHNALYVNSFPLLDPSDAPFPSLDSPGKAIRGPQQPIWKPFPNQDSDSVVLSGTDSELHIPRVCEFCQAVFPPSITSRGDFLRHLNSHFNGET
Chain of UniProt Q9UP52 (Q9UP52 whole entry, looked up): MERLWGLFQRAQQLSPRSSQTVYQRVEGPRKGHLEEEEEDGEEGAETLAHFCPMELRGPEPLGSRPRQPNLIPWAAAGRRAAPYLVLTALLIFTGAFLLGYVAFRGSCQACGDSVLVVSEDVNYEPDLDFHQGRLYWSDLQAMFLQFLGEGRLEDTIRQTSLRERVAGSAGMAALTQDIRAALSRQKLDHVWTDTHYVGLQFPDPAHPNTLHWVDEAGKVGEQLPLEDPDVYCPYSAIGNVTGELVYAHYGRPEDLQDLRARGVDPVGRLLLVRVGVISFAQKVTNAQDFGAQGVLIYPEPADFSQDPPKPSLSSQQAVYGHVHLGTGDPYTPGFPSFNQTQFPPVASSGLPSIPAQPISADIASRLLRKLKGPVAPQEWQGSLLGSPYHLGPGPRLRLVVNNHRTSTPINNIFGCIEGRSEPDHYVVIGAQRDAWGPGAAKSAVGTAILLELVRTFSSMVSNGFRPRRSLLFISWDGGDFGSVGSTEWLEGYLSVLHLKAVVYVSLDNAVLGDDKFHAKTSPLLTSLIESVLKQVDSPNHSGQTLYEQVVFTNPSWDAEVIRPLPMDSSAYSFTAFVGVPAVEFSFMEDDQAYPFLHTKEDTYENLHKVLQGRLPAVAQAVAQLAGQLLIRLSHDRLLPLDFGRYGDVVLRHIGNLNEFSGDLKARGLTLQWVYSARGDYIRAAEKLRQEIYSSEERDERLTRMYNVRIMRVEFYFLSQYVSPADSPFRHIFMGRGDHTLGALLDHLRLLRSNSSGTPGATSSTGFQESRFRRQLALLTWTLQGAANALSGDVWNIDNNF
Chain of UniProt Q14849 (Q14849 whole entry, looked up): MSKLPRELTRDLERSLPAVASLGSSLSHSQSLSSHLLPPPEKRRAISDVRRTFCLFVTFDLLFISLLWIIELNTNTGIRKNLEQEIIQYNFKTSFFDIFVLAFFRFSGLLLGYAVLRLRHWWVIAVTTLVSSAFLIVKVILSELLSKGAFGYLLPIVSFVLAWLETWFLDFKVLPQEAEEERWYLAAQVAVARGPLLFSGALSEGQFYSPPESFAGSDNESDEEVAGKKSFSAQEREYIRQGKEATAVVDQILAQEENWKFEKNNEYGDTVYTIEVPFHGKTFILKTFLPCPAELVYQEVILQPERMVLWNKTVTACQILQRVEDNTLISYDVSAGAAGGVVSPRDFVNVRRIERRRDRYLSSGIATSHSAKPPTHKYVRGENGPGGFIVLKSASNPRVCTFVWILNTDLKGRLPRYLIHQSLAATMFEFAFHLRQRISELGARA
Chain of UniProt P02786 (P02786 whole entry, looked up): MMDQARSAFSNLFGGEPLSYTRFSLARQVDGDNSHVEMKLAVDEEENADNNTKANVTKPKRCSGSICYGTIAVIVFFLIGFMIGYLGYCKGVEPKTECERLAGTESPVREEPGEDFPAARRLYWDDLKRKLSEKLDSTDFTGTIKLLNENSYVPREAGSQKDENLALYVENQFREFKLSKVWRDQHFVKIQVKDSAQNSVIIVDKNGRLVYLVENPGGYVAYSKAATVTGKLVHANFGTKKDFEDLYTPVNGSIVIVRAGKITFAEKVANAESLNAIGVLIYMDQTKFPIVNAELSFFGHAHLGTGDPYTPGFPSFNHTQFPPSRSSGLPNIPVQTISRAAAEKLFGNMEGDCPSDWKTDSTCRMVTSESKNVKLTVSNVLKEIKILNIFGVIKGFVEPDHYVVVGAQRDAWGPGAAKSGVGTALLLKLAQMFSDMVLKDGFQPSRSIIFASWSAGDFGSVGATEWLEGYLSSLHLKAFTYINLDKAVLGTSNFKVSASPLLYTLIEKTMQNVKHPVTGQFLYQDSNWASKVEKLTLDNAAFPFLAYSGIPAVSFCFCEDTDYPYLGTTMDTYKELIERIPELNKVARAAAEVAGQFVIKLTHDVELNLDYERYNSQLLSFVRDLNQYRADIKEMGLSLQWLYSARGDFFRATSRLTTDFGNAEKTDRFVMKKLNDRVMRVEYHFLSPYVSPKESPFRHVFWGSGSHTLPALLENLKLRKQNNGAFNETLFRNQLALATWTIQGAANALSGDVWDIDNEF
Chain of UniProt Q16385 (Q16385 whole entry, looked up): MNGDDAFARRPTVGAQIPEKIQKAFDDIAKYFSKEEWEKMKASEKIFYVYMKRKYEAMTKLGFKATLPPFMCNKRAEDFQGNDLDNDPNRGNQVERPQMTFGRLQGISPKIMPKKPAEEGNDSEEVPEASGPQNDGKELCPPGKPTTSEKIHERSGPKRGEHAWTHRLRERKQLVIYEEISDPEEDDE
Chain of UniProt Q00059 (Q00059 whole entry, looked up): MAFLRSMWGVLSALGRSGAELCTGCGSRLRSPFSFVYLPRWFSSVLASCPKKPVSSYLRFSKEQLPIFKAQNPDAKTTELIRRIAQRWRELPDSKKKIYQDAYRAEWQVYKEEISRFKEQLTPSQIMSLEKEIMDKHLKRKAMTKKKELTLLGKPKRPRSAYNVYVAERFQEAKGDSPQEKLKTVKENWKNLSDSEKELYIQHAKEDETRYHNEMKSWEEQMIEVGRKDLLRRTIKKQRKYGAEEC
Chain of UniProt Q8IWZ8 (Q8IWZ8 whole entry, looked up): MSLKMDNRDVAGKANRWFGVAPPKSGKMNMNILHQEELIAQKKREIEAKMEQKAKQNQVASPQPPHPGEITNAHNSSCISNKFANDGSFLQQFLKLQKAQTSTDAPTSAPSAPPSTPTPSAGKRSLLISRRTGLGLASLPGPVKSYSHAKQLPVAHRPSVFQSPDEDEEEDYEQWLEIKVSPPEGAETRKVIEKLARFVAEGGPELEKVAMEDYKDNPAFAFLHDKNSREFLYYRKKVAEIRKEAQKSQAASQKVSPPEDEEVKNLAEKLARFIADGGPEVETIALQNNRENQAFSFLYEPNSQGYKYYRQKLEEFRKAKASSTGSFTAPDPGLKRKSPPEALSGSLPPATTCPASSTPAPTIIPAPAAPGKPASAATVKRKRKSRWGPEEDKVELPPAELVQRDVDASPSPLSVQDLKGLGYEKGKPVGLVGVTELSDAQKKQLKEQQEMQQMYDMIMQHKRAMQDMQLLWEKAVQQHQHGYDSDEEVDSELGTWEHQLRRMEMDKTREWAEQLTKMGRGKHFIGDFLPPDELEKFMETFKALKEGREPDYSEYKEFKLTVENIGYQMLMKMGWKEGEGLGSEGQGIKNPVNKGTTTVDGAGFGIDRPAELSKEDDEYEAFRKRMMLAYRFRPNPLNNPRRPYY
Chain of UniProt Q6PCB7 (Q6PCB7 whole entry, looked up): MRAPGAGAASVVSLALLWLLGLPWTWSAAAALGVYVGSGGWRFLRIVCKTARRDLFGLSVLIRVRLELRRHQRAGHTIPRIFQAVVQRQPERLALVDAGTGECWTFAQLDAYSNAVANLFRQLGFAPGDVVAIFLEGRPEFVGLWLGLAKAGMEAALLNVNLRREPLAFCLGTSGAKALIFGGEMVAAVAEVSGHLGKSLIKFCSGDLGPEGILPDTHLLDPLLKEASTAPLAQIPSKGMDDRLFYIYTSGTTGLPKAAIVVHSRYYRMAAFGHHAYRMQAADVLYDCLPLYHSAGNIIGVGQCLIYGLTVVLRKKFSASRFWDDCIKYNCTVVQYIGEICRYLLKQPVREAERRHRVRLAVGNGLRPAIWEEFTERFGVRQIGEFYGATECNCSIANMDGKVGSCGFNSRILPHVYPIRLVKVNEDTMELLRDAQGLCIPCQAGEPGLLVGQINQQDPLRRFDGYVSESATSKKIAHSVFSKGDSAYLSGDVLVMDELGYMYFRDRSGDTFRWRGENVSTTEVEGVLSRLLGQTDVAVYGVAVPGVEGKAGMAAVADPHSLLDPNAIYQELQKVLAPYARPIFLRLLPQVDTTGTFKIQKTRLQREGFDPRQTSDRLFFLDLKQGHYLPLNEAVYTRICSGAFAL
Chain of UniProt Q16629 (Q16629 whole entry, looked up): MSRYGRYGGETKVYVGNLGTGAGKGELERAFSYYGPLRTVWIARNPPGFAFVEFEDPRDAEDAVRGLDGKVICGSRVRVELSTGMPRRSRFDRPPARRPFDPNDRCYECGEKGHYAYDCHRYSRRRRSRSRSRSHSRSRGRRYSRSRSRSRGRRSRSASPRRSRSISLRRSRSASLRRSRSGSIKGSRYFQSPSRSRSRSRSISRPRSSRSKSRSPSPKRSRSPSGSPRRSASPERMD

Target | log2 fold change [1] | log2 fold change [2] | log2 fold change [3] | log2 fold change [4] | log2 fold change (Nexturastat A) | log2 fold change (vemurafenib) | log2 fold change [5] | log2 fold change [6] | log2 fold change (givinostat) | log2 fold change (barasertib)
STARD9 (UniProt Q9P2P6) | -0.29 | 0.01 | -0.07 | -0.048 | 0.144 | -0.161 | 0.029 | -0.035 | -0.046 | -0.017
TBC1D24 (UniProt Q9ULP9) | -0.018 | -0.012 | 0.005 | 0.006 | -0.024 | 0.019 | 0.046 | -0.033 | 0.005 | -0.019
SLC27A1 (UniProt Q6PCB7) | -0.186 | 0.036 | -0.046 | 0.12 | -0.061 | -0.109 | -0.008 | -0.01 | 0.049 | 0.043
TJP1 (UniProt Q07157) | 0.03 | -0.039 | 0.011 | -0.012 | -0.005 | 0.041 | 0.065 | -0.021 | 0.102 | 0.033
SMC5 (UniProt Q8IY18) | -0.038 | -0.067 | -0.017 | -0.032 | -0.014 | 0.043 | -0.033 | -0.02 | -0.033 | -0.048
TBRG4 (UniProt Q969Z0) | 0.08 | -0.006 | 0.073 | 0.151 | -0.072 | 0.05 | 0.185 | -0.059 | 0.099 | 0.125
SRSF7 (UniProt Q16629) | 0 | 0.025 | -0.115 | -0.112 | 0.193 | -0.043 | -0.088 | 0.114 | 0.059 | -0.105
TMBIM6 isoform 2 (UniProt P55061) | -0.05 | 0.045 | 0.04 | -0.016 | -0.005 | -0.121 | 0.048 | 0.619 | 0.072 | 0.019
TIMM10 (UniProt P62072) | 0.031 | -0.078 | 0.018 | 0.045 | -0.124 | 0.058 | -0.093 | -0.049 | -0.05 | 0.022
SULT1A1 (UniProt P50225) | 0.015 | 0.162 | -0.022 | 0.025 | -0.023 | 0.135 | 0.037 | 0.092 | 0.044 | 0.068
TJP2 isoform 7 (UniProt Q9UDY2) | -0.017 | -0.006 | 0.007 | -0.014 | 0.048 | 0.09 | 0.101 | -0.194 | 0.071 | 0.102
SMCHD1 (UniProt A6NHR9) | -0.067 | 0 | 0.089 | -0.039 | 0.126 | 0.057 | 0.141 | 0.155 | 0.101 | -0.168
SNX11 (UniProt Q9Y5W9) | -0.008 | 0.012 | -0.003 | 0.043 | 0.014 | 0.043 | 0.025 | 0.022 | -0.006 | 0.019
SRP72 (UniProt O76094) | 0.024 | -0.01 | 0.034 | -0.009 | 0.171 | 0.037 | 0.09 | 0.046 | 0.143 | 0.078
STAT5A (UniProt P42229) | -0.033 | -0.113 | 0.072 | 0.011 | -0.009 | 0.067 | 0.067 | 0.141 | 0.156 | 0.096
TANK (UniProt Q92844) | -0.076 | 0.059 | 0.007 | 0.028 | -0.047 | -0.031 | -0.018 | 0.065 | 0.013 | 0.089
STX7 (UniProt O15400) | -0.003 | 0.025 | -0.002 | 0.055 | -0.023 | -0.036 | 0 | 0 | -0.002 | -0.02
SNX2 (UniProt O60749) | 0.009 | -0.022 | 0.02 | 0.012 | 0.021 | 0.013 | 0.052 | -0.036 | 0.073 | 0.037
SPAG9 (UniProt O60271) | 0.023 | -0.045 | 0.002 | 0.004 | 0.039 | 0.028 | 0.053 | 0.014 | 0.06 | 0.037
TFRC (UniProt P02786) | -0.008 | 0.023 | 0.02 | 0.026 | -0.067 | -0.002 | -0.007 | -0.026 | 0.004 | -0.015
TLK2 isoform 2 (UniProt Q86UE8) | -0.003 | -0.015 | -0.013 | 0.02 | -0.072 | -0.029 | 0.03 | -0.036 | 0.099 | -0.006
SUGP1 (UniProt Q8IWZ8) | -0.006 | -0.021 | 0.033 | 0.065 | 0.056 | 0.121 | 0.096 | -0.001 | 0.095 | 0.068
SRI (UniProt P30626) | 0.035 | -0.092 | 0.094 | 0.037 | -0.073 | 0.092 | 0.045 | -0.055 | -0.03 | 0.107
TAMM41 isoform 3 (UniProt Q96BW9) | -0.021 | -0.013 | 0.049 | 0.056 | -0.084 | -0.006 | 0.04 | -0.062 | 0.036 | 0.046
SSX2 (UniProt Q16385) | 0.021 | -0.013 | 0.011 | 0.073 | -0.254 (active) | 0.046 | 0.035 | -0.016 | -0.099 | 0.018
TFR2 (UniProt Q9UP52) | 0.012 | -0.018 | -0.012 | -0.036 | -0.031 | -0.018 | -0.003 | -0.029 | -0.083 | 0.01
SPTBN4 (UniProt Q9H254) | -0.013 | -0.037 | 0.144 | 0.025 | 0.039 | -0.027 | -0.036 | -0.12 | 0.112 | -0.013
SNX5 (UniProt Q9Y5X3) | 0.001 | 0.015 | 0.009 | 0.039 | -0.074 | 0.009 | 0.035 | -0.031 | 0.013 | 0.04
STARD3 (UniProt Q14849) | 0.103 | 0.075 | -0.027 | 0.036 | -0.048 | 0.052 | -0.059 | 0 | 0.011 | 0.016
TFAM (UniProt Q00059) | 0.039 | -0.004 | -0.036 | -0.036 | 0.079 | -0.05 | -0.043 | -0.033 | -0.055 | -0.023
